Laboratory results from PubChem BioAssay.
Activity calls are given as the source filed them.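 Rule for the calls: active = inhibition above 20% together with a positive visual image hit; inconclusive = visual image hit but inhibition not above 20%; inactive = no visual image hit.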

Assay: inhibitors of TNFa-induced NFkB p65 translocation, primary screen, imaging, HUVEC, MLSMR starter and 10KST1 sets (AID 438);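 note: compound added about 3h40 before a 20 min TNFalpha stimulation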;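 for inhibition: signal is the nuclear over cytoplasmic p65 intensity ratio per well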
Conditions: HUVEC TNFa-induced p65 nuclear translocation; cell count: measured here: nuclei count (cytotoxicity indicator), at 2.08 µM; inhibition: at 2 µM, stronger effect = higher value, 0% TNFa-plus-vehicle, 100% no-TNFa wells
For `CCOc1ccc(NC(=O)CN2CCN(CC(=O)Nc3ccc(F)c(F)c3)CC2)cc1`, the cell count was 409 and the inhibition was 3.1% (inactive).
With `C=C(C)COc1ccc(-c2nc(N)ncc2Oc2ccccc2OCC)c(O)c1` the inhibition was -11% (inactive) and the cell count was 291.
For `Clc1ccccc1-c1nnc2sc(-c3ccccn3)nn12`, the inhibition was -4.1% (inactive) and the cell count was 420.
For `CCOc1cccc(C(=O)Nc2cccc(-c3nc4ncccc4o3)c2C)c1`, the inhibition was 3.3% (inactive) and the cell count was 333.
With `CCOC(=O)N1CCN(S(=O)(=O)c2cc(Cl)c(OC)cc2Cl)CC1` the cell count was 364 and the inhibition was -9.8% (inactive).
For `CCCCN(CC)S(=O)(=O)N1CCC(C(=O)NCc2ccc(F)cc2)CC1`, the cell count was 705 and the inhibition was -6.9% (inactive).
In the case of `Cc1ccc(Nc2nnns2)cc1C`, the cell count is reported as 758 and the inhibition is reported as 5% (inactive).
With `C=CCn1c(=O)/c(=C/c2ccc(O)cc2)s/c1=C(/C#N)c1nnc2n1CCCCC2` the cell count was 483 and the inhibition was -0.5% (inactive).
For `CC(=O)Nc1c(Cl)n(C(C)=O)c2ccccc12`, the cell count was 432 and the inhibition was -1% (inactive).
For `COc1ccc(OC)c(S(=O)(=O)Nc2ccccc2C(=O)O)c1`, the cell count was 702 and the inhibition was -4.4% (inactive).
For `Cc1ccc(C)c(NC(=O)C2CCC(C)(C(=O)O)C2(C)C)c1` (stereo not given), the inhibition was -2.5% (inactive) and the cell count was 352.
For `Oc1ccc(N2CCN(C(c3cccnc3)c3nnnn3Cc3ccccc3)CC2)cc1` (stereo not given), the cell count was 612 and the inhibition was 1.4% (inactive).
In the case of `CC(C(=O)N1CCOCC1)N1c2cccc3cccc(c23)S1(=O)=O` (stereo not given), the inhibition is reported as -13.3% (inactive) and the cell count is reported as 341.
With `Cc1nc2ccccn2c1/C(O)=C1\C(=O)C(=O)N(CCN2CCOCC2)C1c1cccs1` (stereo not given) the cell count was 318 and the inhibition was 0.2% (inactive).
With `COC(=O)c1cc(OC)c(OC)cc1NC(=O)CC1CCCCC1` the inhibition was -8.9% (inactive) and the cell count was 291.
With `COc1ccccc1C(=O)Nc1c2c(nn1-c1cccc(C)c1C)CS(=O)(=O)C2` the inhibition was -6.6% (inactive) and the cell count was 335.
In the case of `CC(C)=CC(=O)Nc1ccc(Br)cc1`, the cell count is reported as 670 and the inhibition is reported as -11.9% (inactive).
In the case of `COc1cccc2c(=O)c3c(cnn3C)n(C)c12`, the cell count is reported as 279 and the inhibition is reported as 16.3% (inactive).
For `O=C(c1noc2c1CCc1ccccc1-2)N1CCOCC1`, the inhibition was -5.4% (inactive) and the cell count was 234.
For `CCN1CCN(C(=O)c2ccc3c(=O)n(C4CCCC4)c(=S)[nH]c3c2)CC1`, the inhibition was -4.3% (inactive) and the cell count was 507.
For `CCC(Oc1ccc2ccccc2c1)C(=O)O` (stereo not given), the inhibition was -4% (inactive) and the cell count was 666.
With `CC(=O)c1nnn(-c2nc(N3CCCC3)nc(N(c3ccccc3)c3ccccc3)n2)c1C` the inhibition was 8.9% (inactive) and the cell count was 558.
For `COc1ccc(-n2cc(-c3ccccc3)c3c(N4CCN(CCO)CC4)ncnc32)cc1`, the cell count was 568 and the inhibition was -26.5% (inactive).
For `O=C(N1CCCCCC1)N1CCN(S(=O)(=O)N2CCCCC2)CC1`, the inhibition was -2.2% (inactive) and the cell count was 323.
In the case of `OCC#CCSc1nnc(-c2ccccc2Br)o1`, the cell count is reported as 390 and the inhibition is reported as -5.2% (inactive).
With `CC(C(=O)N1CCc2ccccc21)N1CCc2ccccc2C1` (stereo not given) the cell count was 597 and the inhibition was -1% (inactive).
For `C=CCN(CC=C)C(=O)CN1C(=O)c2ccccc2C1=O`, the inhibition was 0.2% (inactive) and the cell count was 356.
In the case of `O=C(Cn1nnc2c(cnn2-c2ccc(F)cc2)c1=O)c1ccccc1F`, the inhibition is reported as 5.1% (inactive) and the cell count is reported as 438.
In the case of `COc1cccc(-c2noc(CCC(=O)NC3CCCCC3)n2)c1`, the cell count is reported as 433 and the inhibition is reported as -12.7% (inactive).
For `Cc1cc(C)c2cc(CN(CC3CCCO3)C(=O)NC3CCCCC3)c(=O)[nH]c2c1` (stereo not given), the inhibition was -21% (inactive) and the cell count was 598.
In the case of `CCOc1cc(C)c(Cl)cc1S(=O)(=O)N(C)C`, the cell count is reported as 682 and the inhibition is reported as -14.7% (inactive).
With `COc1ccc(CCNS(=O)(=O)c2ccc3c(c2)CCN3C(=O)CCC(=O)O)cc1OC` the cell count was 620 and the inhibition was -6.5% (inactive).
In the case of `CCOc1ccc(OCc2cccc(C(=O)O)c2)cc1`, the cell count is reported as 600 and the inhibition is reported as 3.8% (inactive).
With `O=c1c2ccccc2cnn1-c1nc2ccccc2s1` the cell count was 480 and the inhibition was -1% (inactive).
In the case of `CCC(C)c1ccc(NC(=O)C2CC2)cc1` (stereo not given), the inhibition is reported as -11.6% (inactive) and the cell count is reported as 466.
For `O=C(CC1CCCCC1)NCc1ccccn1`, the inhibition was 4.1% (inactive) and the cell count was 595.
With `CS(=O)(=O)N(CC(=O)N1CCN(c2cccc(Cl)c2)CC1)C1CCCCC1` the cell count was 645 and the inhibition was -6% (inactive).
With `Cc1ccc(N2CCN(C(=O)c3ccccc3Br)CC2)c(C)c1` the inhibition was -20.4% (inactive) and the cell count was 655.
In the case of `COC(=O)c1c(N)nc(C)n1-c1ccc(OC)cc1`, the inhibition is reported as -9.2% (inactive) and the cell count is reported as 324.
For `O=C(O)CC1CCCC(c2ccccc2)C1=O` (stereo not given), the cell count was 658 and the inhibition was -6.5% (inactive).
